compound: CCc1cnn2c(NCc3ccc[n+]([O-])c3)cc(N3CCCC[C@H]3CCO)nc12 [dinaciclib]; assay: cell viability remaining relative to DMSO control; higher = less cytotoxic (more viable cells); conditions: 100 nM; 24 h
Outline: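 Cell lines from solid tumours, sourced from commercial cell banks, were treated with 100 nM of the test compound for 24 hr at a final DMSO level of ≤0.2%. ATP luminescence was measured with the CellTiter-Glo assay according to the manufacturer's instructions. Remaining viability is the ratio of light units in treated wells to those in DMSO-treated control wells, expressed as a percentage of the DMSO control. Each value is the mean of 2–6 plates, each with triplicate wells.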

Q: How did the cell viability remaining turn out when SKMEL31 was run?
A: 66.9%

Q: How did the cell viability remaining turn out when CAL27 was run?
A: 11.2%

Q: For AZ521, which cell viability remaining is on record?
A: 56.1%

Q: For SW1783, which cell viability remaining is on record?
A: 72.9%

Q: Which cell viability remaining does the source give for CALU6 here?
A: 58.4%

Q: With U2OS as the target, how does the cell viability remaining read?
A: 36.4%

Q: For EFO27, which cell viability remaining is on record?
A: 106%

Q: How did the cell viability remaining turn out when SKOV3 was run?
A: 81.1%

Q: With H520 as the target, how does the cell viability remaining read?
A: 30.8%

Q: For COLO679, which cell viability remaining is on record?
A: 68.6%

Q: How did the cell viability remaining turn out when SW48 was run?
A: 55.8%

Q: How did the cell viability remaining turn out when CAL120 was run?
A: 76.8%

Q: How did the cell viability remaining turn out when NCI-H1395 was run?
A: 36%

Q: How did the cell viability remaining turn out when OVTOKO was run?
A: 95.4%

Q: H2052 was tested. Which cell viability remaining did it give?
A: 91.9%

Q: With COV318 as the target, how does the cell viability remaining read?
A: 79.8%

Q: How did the cell viability remaining turn out when H146 was run?
A: 86.5%

Q: Which cell viability remaining does the source give for SNU5 here?
A: 69.5%

Q: For HS895T, which cell viability remaining is on record?
A: 92.4%

Q: SJSA1 was tested. Which cell viability remaining did it give?
A: 66.7%

Q: Which cell viability remaining does the source give for NCI-H2110 here?
A: 56.9%

Q: How did the cell viability remaining turn out when HCT116 was run?
A: 55.4%

Q: Which cell viability remaining does the source give for COLO829 here?
A: 24.8%

Q: H226 was tested. Which cell viability remaining did it give?
A: 56.1%

Q: With HCC1428 as the target, how does the cell viability remaining read?
A: 19.7%

Q: Which cell viability remaining does the source give for H1793 here?
A: 91.3%

Q: For OVCAR8, which cell viability remaining is on record?
A: 104%

Q: With HS934T as the target, how does the cell viability remaining read?
A: 124%

Q: How did the cell viability remaining turn out when SNGM was run?
A: 98.3%

Q: How did the cell viability remaining turn out when HS294T was run?
A: 52.6%

Q: Which cell viability remaining does the source give for SKMEL30 here?
A: 62.5%

Q: A101D was tested. Which cell viability remaining did it give?
A: 33.9%

Q: A2058 was tested. Which cell viability remaining did it give?
A: 18.4%

Reference: the supplement of paper PMC4188521
